Laboratory results reported in PubChem BioAssay AID1159580 (chemical genetic matrix, 2015).
About 2,000 (36%) of roughly 5,500 compounds were called active. Roughly 18% stayed inconclusive and do not appear here. Cut-off read from the data, not from the text of the source: active = normalized growth mostly below about 0.91 (no sharp cut-off); inconclusive = no clear call, values can overlap the other calls; inactive = mostly above about 0.92. This is one part of the list.

Assay: chemical genetic growth profiling, strain panel (AID 1159580);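 note: tested at 20 µM; growth read once vehicle control cultures reached saturation at 30 °C; 1 = growth at the plate median or of vehicle wells; lower values mean less growth of the strain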
Details: growth OD

Measured: normalized growth

Nc1ccc(S(=O)(=O)Nc2nccs2)cc1
inactive: S. cerevisiae deletion strains, locus YJR075W, strain HOC1, stronger effect = lower value 1.01 | S. cerevisiae deletion strains, locus YKL009W, strain mrt4, stronger effect = lower value 0.999 | S. cerevisiae deletion strains, locus YKL068W, stronger effect = lower value 0.99 | S. cerevisiae deletion strains, locus YKL085W, strain MDH1 (second series), stronger effect = lower value 0.99 | S. cerevisiae deletion strains, locus YKL085W, strain MDH1, stronger effect = lower value 0.99 | S. cerevisiae deletion strains, locus YKL160W, strain elf1, stronger effect = lower value 1.02 | S. cerevisiae deletion strains, locus YKL190W, strain CNB1, stronger effect = lower value 1.01 | S. cerevisiae deletion strains, locus YKR001C, strain vps1, stronger effect = lower value 1.02 | S. cerevisiae deletion strains, locus YKR026C, strain gcn3, stronger effect = lower value 1.01 | S. cerevisiae deletion strains, locus YKR091W, strain srl3, stronger effect = lower value 1.01 | S. cerevisiae deletion strains, locus YLL001W, strain dnm1, stronger effect = lower value 1.02 | S. cerevisiae deletion strains, locus YLL026W, stronger effect = lower value 1.02 | S. cerevisiae deletion strains, locus YLL041C, strain sdh2, stronger effect = lower value 1.01 | S. cerevisiae deletion strains, locus YLR027C, strain aat2, stronger effect = lower value 1.02 | S. cerevisiae deletion strains, locus YLR039C, strain RIC1, stronger effect = lower value 1.04 | S. cerevisiae deletion strains, locus YLR058C, strain SHM2, stronger effect = lower value 1.01 | S. cerevisiae deletion strains, locus YLR102C, strain apc9, stronger effect = lower value 0.995 | S. cerevisiae deletion strains, locus YLR113W, strain HOG1, stronger effect = lower value 1.02 | S. cerevisiae deletion strains, locus YLR221C, strain rsa3, stronger effect = lower value 1 | S. cerevisiae deletion strains, locus YLR258W, strain gsy2, stronger effect = lower value 1.01 | S. cerevisiae deletion strains, locus YLR262C, strain YPT6 (second series), stronger effect = lower value 1.03 | S. cerevisiae deletion strains, locus YLR262C, strain YPT6, stronger effect = lower value 1.05 | S. cerevisiae deletion strains, locus YLR268W, strain sec22, stronger effect = lower value 0.948 | S. cerevisiae deletion strains, locus YLR320W, strain mms22, stronger effect = lower value 0.992 | S. cerevisiae deletion strains, locus YLR330W, strain CHS5, stronger effect = lower value 1.01 | S. cerevisiae deletion strains, locus YLR342W, strain FKS1 (second series), stronger effect = lower value 1.03 | S. cerevisiae deletion strains, locus YLR342W, strain FKS1, stronger effect = lower value 1.01 | S. cerevisiae deletion strains, locus YLR357W, strain rsc2, stronger effect = lower value 1.02 | S. cerevisiae deletion strains, locus YLR370C, strain arc18, stronger effect = lower value 1.02 | S. cerevisiae deletion strains, locus YLR371W, strain rom2, stronger effect = lower value 0.996 | S. cerevisiae deletion strains, locus YLR384C, strain iki3, stronger effect = lower value 1.02 | S. cerevisiae deletion strains, locus YLR418C, strain cdc73, stronger effect = lower value 0.997 | S. cerevisiae deletion strains, locus YML016C, strain PPZ1, stronger effect = lower value 1.01 | S. cerevisiae deletion strains, locus YML032C, strain rad52, stronger effect = lower value 0.98 | S. cerevisiae deletion strains, locus YML120C, strain ndi1, stronger effect = lower value 1.02 | S. cerevisiae deletion strains, locus YML124C, strain tub3, stronger effect = lower value 0.997 | S. cerevisiae deletion strains, locus YMR058W, strain fet3, stronger effect = lower value 1.02 | S. cerevisiae deletion strains, locus YMR078C, strain ctf18, stronger effect = lower value 0.994 | S. cerevisiae deletion strains, locus YMR125W, strain sto1, stronger effect = lower value 1 | S. cerevisiae deletion strains, locus YMR129W, stronger effect = lower value 1.01 | S. cerevisiae deletion strains, locus YMR205C, strain PFK2, stronger effect = lower value 1 | S. cerevisiae deletion strains, locus YMR223W, strain ubp8, stronger effect = lower value 1.01 | S. cerevisiae deletion strains, locus YMR231W, strain pep5, stronger effect = lower value 1.01 | S. cerevisiae deletion strains, locus YMR263W, strain SAP30, stronger effect = lower value 1.01 | S. cerevisiae deletion strains, locus YMR307W, strain GAS1, stronger effect = lower value 0.995 | S. cerevisiae deletion strains, locus YNL067W, strain RPL9B, stronger effect = lower value 1.02 | S. cerevisiae deletion strains, locus YNL071W, strain lat1, stronger effect = lower value 1.01 | S. cerevisiae deletion strains, locus YNL128W, strain TEP1, stronger effect = lower value 1.01 | S. cerevisiae deletion strains, locus YNL153C, strain GIM3, stronger effect = lower value 1 | S. cerevisiae deletion strains, locus YNL183C, strain NPR1, stronger effect = lower value 0.948 | S. cerevisiae deletion strains, locus YNL209W, strain ssb2, stronger effect = lower value 1.02 | S. cerevisiae deletion strains, locus YNL233W, strain BNI4, stronger effect = lower value 0.99 | S. cerevisiae deletion strains, locus YNL248C, strain rpa49, stronger effect = lower value 0.998 | S. cerevisiae deletion strains, locus YNL250W, strain rad50, stronger effect = lower value 0.989 | S. cerevisiae deletion strains, locus YNL271C, strain bni1, stronger effect = lower value 0.992 | S. cerevisiae deletion strains, locus YNL298W, strain CLA4, stronger effect = lower value 1 | S. cerevisiae deletion strains, locus YNL307C, strain MCK1, stronger effect = lower value 0.995 | S. cerevisiae deletion strains, locus YNL322C, strain KRE1 (second series), stronger effect = lower value 1.02 | S. cerevisiae deletion strains, locus YNL322C, strain KRE1, stronger effect = lower value 1.01 | S. cerevisiae deletion strains, locus YNR049C, strain mso1, stronger effect = lower value 1.01 | S. cerevisiae deletion strains, locus YNR052C, strain pop2, stronger effect = lower value 1 | S. cerevisiae deletion strains, locus YOL006C, strain TOP1, stronger effect = lower value 1.01 | S. cerevisiae deletion strains, locus YOL012C, strain htz1 1.03 | S. cerevisiae deletion strains, locus YOL147C, strain pex11, stronger effect = lower value 0.992 | S. cerevisiae deletion strains, locus YOR001W, strain rrp6, stronger effect = lower value 1.03 | S. cerevisiae deletion strains, locus YOR061W, strain CKA2, stronger effect = lower value 1.01 | S. cerevisiae deletion strains, locus YOR069W, strain VPS5, stronger effect = lower value 1.01 | S. cerevisiae deletion strains, locus YOR070C, strain gyp1, stronger effect = lower value 1 | S. cerevisiae deletion strains, locus YOR080W, strain dia2, stronger effect = lower value 1.01 | S. cerevisiae deletion strains, locus YOR083W, strain WHI5, stronger effect = lower value 0.98 | S. cerevisiae deletion strains, locus YOR106W, strain vam3, stronger effect = lower value 1.04 | S. cerevisiae deletion strains, locus YOR136W, strain idh2, stronger effect = lower value 0.993 | S. cerevisiae deletion strains, locus YOR144C, strain elg1, stronger effect = lower value 1 | S. cerevisiae deletion strains, locus YOR184W, strain ser1, stronger effect = lower value 1 | S. cerevisiae deletion strains, locus YOR231W, strain MKK1, stronger effect = lower value 1.05 | S. cerevisiae deletion strains, locus YOR265W, strain rbl2, stronger effect = lower value 1.02 | S. cerevisiae deletion strains, locus YOR270C, strain vph1, stronger effect = lower value 1.03 | S. cerevisiae deletion strains, locus YOR290C, strain snf2, stronger effect = lower value 0.997 | S. cerevisiae deletion strains, locus YOR316C, strain cot1, stronger effect = lower value 0.999 | S. cerevisiae deletion strains, locus YPL051W, strain arl3, stronger effect = lower value 1.02 | S. cerevisiae deletion strains, locus YPL055C, strain LGE1, stronger effect = lower value 1.02 | S. cerevisiae deletion strains, locus YPL078C, strain atp4, stronger effect = lower value 1.02 | S. cerevisiae deletion strains, locus YPL106C, strain sse1, stronger effect = lower value 1.03 | S. cerevisiae deletion strains, locus YPL240C, strain hsp82, stronger effect = lower value 1.03 | S. cerevisiae deletion strains, locus YPL241C, strain CIN2, stronger effect = lower value 1.01 | S. cerevisiae deletion strains, locus YPL256C, strain CLN2, stronger effect = lower value 1.02 | S. cerevisiae deletion strains, locus YPR119W, strain clb2, stronger effect = lower value 0.992 | S. cerevisiae deletion strains, locus YPR141C, strain kar3, stronger effect = lower value 0.996 | S. cerevisiae deletion strains, locus YPR163C, strain tif3, stronger effect = lower value 1 | S. cerevisiae deletion strains, locus YPR167C, strain met16, stronger effect = lower value 1 | S. cerevisiae deletion strains, strain wtn01, stronger effect = lower value 0.997 | S. cerevisiae strains, strain wild type, stronger effect = lower value 0.997
